A number with no mark means an inactive call. Records with an inconclusive call do not appear. Entries that show only a call come without a potency. Activity calls are given as the source filed them. Calls come from the whole dose curve; as a rule, active = well fitted curve in the direction sought with a large enough effect in the repeat runs; inconclusive = weak or mixed curves; inactive = no such curve, though single readings can be large; an effect the other way counts as inactive or inconclusive.
Assays:
[1] = Human pregnane X receptor (PXR) small molecule agonists, qHTS cell viability counter screen (AID 1346977); note: nearly all actives have a fitted effect of over 50% in size; note: potency is the fitted concentration of half-maximal effect
How it was run: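 HepG2 cells stably carrying the PXR-Luc reporter are cultured with 5% charcoal-stripped FBS and treated with compounds for 24hr. CellTiter-Fluor is added at 23hr and fluorescence is read after 1hr.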

[2] = Caspase-3/7 induction in HepG2 cells by small molecules, qHTS assay (AID 1346978); note: nearly all actives have a fitted effect of over 15% in size
How it was run: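 Wild-type HepG2 cells, 2,000/well, settled 5 hr at 37 C and 5% CO2, then compound-treated for 17 hr; caspase-3/7 activity read by luminescent Caspase-Glo 3/7 after 30 min at room temperature.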

[3] = Caspase-3/7 induction in CHO-K1 cells by small molecules, qHTS cell viability counter screen (AID 1346979); note: nearly all actives have a fitted effect of over 35% in size; note: potency is the fitted concentration of half-maximal effect
How it was run: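 Seeding: 1,500 CHO-K1 cells/well. Rest: 5hr, 37C. Treatment: compounds in DMSO, 16hr. Read: CellTiter-Fluor, 1hr, fluorescence.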

[4] = Caspase-3/7 induction in CHO-K1 cells by small molecules, qHTS assay (AID 1346980); note: nearly all actives have a fitted effect of over 15% in size
How it was run: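 Wild-type CHO-K1 cells exposed to compounds for 17hr at 37 C, 5% CO2. Caspase-3/7 activity then measured by Caspase-Glo 3/7 luminescence after 30min at room temperature.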

[5] = Caspase-3/7 induction in HepG2 cells by small molecules, qHTS cell viability counter screen (AID 1346981); note: nearly all actives have a fitted effect of over 30% in size; note: potency is the fitted concentration of half-maximal effect
How it was run: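 Steps: seed 2,000 HepG2 cells per well; incubate 5 hr at 37 C; pin-add compounds in DMSO; incubate 16 hr; add CellTiter-Fluor; after 1 hr at 37 C and 5% CO2, read fluorescence.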

[6] = target: Nuclear receptor subfamily 1 group I member 2 (Homo sapiens) (UniProt O75469); experiment: Human pregnane X receptor (PXR) small molecule agonists, qHTS assay (AID 1346982); note: nearly all actives have a fitted effect of over 35% in size; note: potency is the fitted concentration of half-maximal effect
How it was run: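 Agonist mode qHTS: PXR-Luc HepG2 cells plated 5 hr before DMSO-dissolved compounds were pinned in, cultured 24 hr at 37 C, 5% CO2; ONE-Glo luminescence readout.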

[7] = target: Cytochrome P450 2D6 (Homo sapiens) (UniProt P10635); experiment: Cytochrome P450 Family 2 Subfamily D Member 6 (CYP2D6) small molecule antagonists: luciferase reporter qHTS assay (AID 1671196); note: nearly all actives have a fitted effect of over 50% in size; note: potency is the fitted concentration of half-maximal effect
How it was run: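 P450-Glo format: CYP2D6 converts a proluciferin substrate to luciferin in an NADPH-driven reaction lasting 1 h at room temperature. Light output, proportional to CYP2D6 activity, reflects interference by test chemicals.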

[8] = target: Nuclear receptor subfamily 1 group I member 2 (Rattus norvegicus) (UniProt Q9R1A7); experiment: Rat pregnane X receptor (rPXR) activation by small molecules, qHTS assay (AID 1346983); conditions: rPXR luciferase reporter cells, One-Glo luminescence, 24 h; max activation: stronger effect = higher value; note: nearly all actives have a fitted effect of over 20% in size
How it was run: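 Cell-based rPXR activation assay: rPXR cells, 2,000 per well, rested 5hr at 37 C, then exposed to compounds in DMSO for 24 hr at 37 C. Luciferase activity read by One-Glo luminescence after 30 min at room temperature.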

[9] = target: Nuclear receptor subfamily 1 group I member 2 (Homo sapiens) (UniProt O75469); experiment: CYP3A4 induction through human pregnane X receptor (PXR) by small molecules, qHTS assay (AID 1346984); note: nearly all actives have a fitted effect of over 40% in size
How it was run: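 Steps: seed DPX-2 cells, 5 hr at 37C; pin-transfer compounds; 24 hr at 37C; add Luciferin-IPA (3uM final), 3 hr at 37C; add One-Glo, 30 min RT; read luminescence.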

[10] = target: Nuclear receptor subfamily 1 group I member 2 (Homo sapiens) (UniProt O75469); experiment: Human pregnane X receptor (PXR) activation by small molecules, qHTS assay (AID 1346985); note: nearly all actives have a fitted effect of over 40% in size; note: potency is the fitted concentration of half-maximal effect
How it was run: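 DPX-2 cells (HepG2 co-transfected with a PXR response element and a CYP3A4-promoter luciferase construct) were seeded at 2,000 per well, rested 5 hr at 37C, then exposed to DMSO-dissolved compounds for 24 hr. Activation was read as luciferase luminescence.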

Sequence of Nuclear receptor subfamily 1 group I member 2 (Homo sapiens) (O75469 whole entry, looked up): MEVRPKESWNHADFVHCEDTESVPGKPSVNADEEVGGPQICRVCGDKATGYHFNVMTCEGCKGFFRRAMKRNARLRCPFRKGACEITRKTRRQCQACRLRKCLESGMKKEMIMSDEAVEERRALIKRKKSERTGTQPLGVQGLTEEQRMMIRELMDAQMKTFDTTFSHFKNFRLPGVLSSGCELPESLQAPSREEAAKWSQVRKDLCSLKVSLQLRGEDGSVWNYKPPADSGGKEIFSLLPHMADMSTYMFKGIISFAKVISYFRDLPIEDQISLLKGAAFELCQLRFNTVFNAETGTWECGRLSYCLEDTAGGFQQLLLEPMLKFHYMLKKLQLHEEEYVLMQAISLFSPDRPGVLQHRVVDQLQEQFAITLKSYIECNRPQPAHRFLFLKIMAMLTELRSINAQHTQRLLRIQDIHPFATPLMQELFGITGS
Sequence of Nuclear receptor subfamily 1 group I member 2 (Rattus norvegicus) (Q9R1A7 whole entry, looked up): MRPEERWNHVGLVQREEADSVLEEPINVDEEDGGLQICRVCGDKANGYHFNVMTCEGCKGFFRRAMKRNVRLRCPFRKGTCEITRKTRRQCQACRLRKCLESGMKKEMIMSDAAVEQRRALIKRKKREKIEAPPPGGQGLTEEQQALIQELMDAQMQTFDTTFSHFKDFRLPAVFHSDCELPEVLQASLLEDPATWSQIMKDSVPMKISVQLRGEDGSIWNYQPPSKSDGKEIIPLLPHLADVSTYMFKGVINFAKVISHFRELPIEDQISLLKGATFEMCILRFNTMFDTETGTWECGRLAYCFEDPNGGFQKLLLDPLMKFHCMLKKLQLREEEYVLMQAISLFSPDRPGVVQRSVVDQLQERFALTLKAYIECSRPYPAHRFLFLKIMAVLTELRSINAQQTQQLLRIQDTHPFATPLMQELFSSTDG
Sequence of Cytochrome P450 2D6 (Homo sapiens) (P10635 whole entry, looked up): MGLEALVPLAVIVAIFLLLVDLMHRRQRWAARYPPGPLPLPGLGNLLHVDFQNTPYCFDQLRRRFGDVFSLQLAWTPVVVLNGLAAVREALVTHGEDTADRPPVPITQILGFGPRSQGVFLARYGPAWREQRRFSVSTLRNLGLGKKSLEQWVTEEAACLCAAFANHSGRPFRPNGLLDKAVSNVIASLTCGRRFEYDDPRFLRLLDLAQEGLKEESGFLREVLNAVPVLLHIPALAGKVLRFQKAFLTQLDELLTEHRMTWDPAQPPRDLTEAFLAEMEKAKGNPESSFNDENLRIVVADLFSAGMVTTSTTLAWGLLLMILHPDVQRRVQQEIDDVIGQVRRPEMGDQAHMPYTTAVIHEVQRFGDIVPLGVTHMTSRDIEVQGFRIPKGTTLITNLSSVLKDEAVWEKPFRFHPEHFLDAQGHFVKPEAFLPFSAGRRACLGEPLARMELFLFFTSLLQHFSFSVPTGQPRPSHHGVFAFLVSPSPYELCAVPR

SMILES | Potency [1] | Potency [2] | Potency [3] | Potency [4] | Potency [5] | Potency [6] | Potency [7] | max activation [8] | Potency [9] | Potency [10]
COC(C)(C)CCO | inactive | inactive | inactive | inactive | inactive | inactive | inactive | – | – | –
C[C@@H]1C[C@H]2[C@@H]3CCC4=CC(=O)C=C[C@]4(C)[C@@]3(F)[C@@H](O)C[C@]2(C)[C@@]1(O)C(=O)COC(=O)c1ccncc1 | inactive | inactive | inactive | inactive | inactive | 1.33 µM (active) | 11 µM (active) | – | – | –
Nc1c(CC(=O)O)cccc1C(=O)c1ccc(Br)cc1 | inactive | inactive | inactive | inactive | inactive | inactive | inactive | -2.12% | inactive | inactive
CC(C)(C)OCC1CO1 (centres undefined) | inactive | inactive | inactive | inactive | inactive | inactive | inactive | – | – | –
O=C(O)c1ccc(-n2nc(-c3ccccc3O)nc2-c2ccccc2O)cc1 | inactive | inactive | 18.8 µM (active) | inactive | inactive | inactive | inactive | – | – | –
ClCCOCCOCCCl | inactive | inactive | inactive | inactive | inactive | inactive | inactive | – | – | –
c1ccc(CNCCNCc2ccccc2)cc1 | inactive | inactive | inactive | inactive | inactive | inactive | 0.776 µM (active) | -3.63% | inactive | inactive
CCCCOC(=O)CCCCCCCC(=O)OCCCC | inactive | inactive | inactive | inactive | inactive | inactive | inactive | – | – | –
C/C=C/C=C/CO | inactive | inactive | inactive | inactive | inactive | inactive | inactive | – | – | –
CCC(C)(C)CC | inactive | inactive | inactive | inactive | inactive | inactive | inactive | – | – | –
CCn1cc(C(=O)O)c(=O)c2cnc(N3CCNCC3)nc21 | inactive | inactive | inactive | inactive | inactive | inactive | inactive | -1.76% | inactive | inactive
O[C@@H](COc1cccc2ncccc12)CN1CCN(C2c3ccccc3[C@@H]3[C@H](c4ccccc42)C3(F)F)CC1 (some centres undefined) | 23.7 µM (active) | inactive | 16.8 µM (active) | inactive | 21.1 µM (active) | 1.19 µM (active) | 11 µM (active) | – | – | –
COC(C)OC | inactive | inactive | inactive | inactive | inactive | inactive | inactive | – | – | –
COc1ccc(C(=O)N2CCN(CC(=O)N3CCOCC3)CC2)cc1 | inactive | inactive | inactive | inactive | inactive | inactive | inactive | -1.44% | inactive | inactive
O=[N+]([O-])c1ccc2[nH]ncc2c1 | inactive | inactive | inactive | inactive | inactive | inactive | inactive | – | – | –
CCOC(=O)c1cccnc1 | inactive | inactive | inactive | inactive | inactive | inactive | inactive | -3.51% | inactive | inactive
CCOC(=O)C(F)(F)F | inactive | inactive | inactive | inactive | inactive | inactive | 35.6 µM (active) | – | – | –
Cc1ncc(CO)c(C=O)c1O | inactive | inactive | inactive | inactive | inactive | inactive | inactive | -0.222% | inactive | inactive
OCCN1CCN(CCCN2c3ccccc3C=Cc3ccccc32)CC1 | – | – | – | – | – | – | – | – | – | 10 µM (active)
O=C(CS)Nc1ccccc1 | inactive | inactive | inactive | – | inactive | inactive | inactive | – | – | –
O=C1CCC(=O)O1 | inactive | inactive | inactive | – | – | inactive | – | – | – | –
CC[N+]1(CC)CCC(=C(c2ccccc2)c2ccccc2)C1C (centres undefined) | inactive | inactive | inactive | inactive | – | inactive | 1.74 µM (active) | – | – | –
Cc1c(N)cccc1[N+](=O)[O-] | inactive | inactive | inactive | inactive | – | inactive | inactive | – | – | –
O=C(O)CC(=O)C(=O)O | inactive | inactive | inactive | inactive | – | 48.7 µM (active) | inactive | – | – | –
CCCCCCCCCCCc1ccccc1 | inactive | inactive | inactive | – | inactive | inactive | inactive | – | – | –

Reference: PubChem BioAssay (Tox21)
